# An excerpt weighted towards active compounds, which were near 4% of everything screened.
# Peg3 prom inh-1: Peg3 promoter activity inhibition. 360,000 compounds, 1.7% hits. inhibition, % at 20 µM. HeLa PEG-Prom luciferase reporter, luminescence, overnight;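 active = inhibition of at least 50% at 20 µM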
# TROY signal inh: inhibitors of TROY-dependent NF-kB signaling; AID 1347056; inhibition, % at 10 µM; Q293 LMP1-TROYcd NF-kB luciferase reporter, 4 h; 360,000 compounds, 0.98% hits;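 active = compounds whose plate-normalised and pattern-corrected inhibition of the luciferase reporter signal at the single screening dose is 50% or more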
# CF NFkB inh: inhibitors of cystic fibrosis induced NF-kB. inhibition, % at 5 µM. KKLEB NF-kB-GFP reporter, PAF-induced, GFP fluorescence overnight. 360,000 compounds, 0.86% hits;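 active = at least 50% inhibition at 5 µM, scaled per plate between neutral and stimulator controls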;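 note: PAF is a Pseudomonas aeruginosa culture filtrate used as stimulus; plate controls were PAF-stimulated DMSO wells for no effect and unstimulated DMSO wells for full effect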
# KKLEB tox: CF airway cell cytotoxicity counter-screen. KKLEB CF airway cells viability, ATPlite luminescence, overnight; stronger effect = lower value; cells stimulated with P. aeruginosa culture filtrate. AID 602141. activity change (cytotoxicity), % at 5 µM. 360,000 compounds, 0.36% hits;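 active = corrected activity change at or below -50% at 5 µM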
# HIF-2a inh: blocks HIF-2a reporter activity; 360,000 compounds, 0.72% hits; 786-0 RCC cells HIF-2a reporter, luciferase luminescence, overnight; inhibition, % at 18.8 µM;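 active = inhibition of the luminescence signal of 40% or more relative to plate controls, in a single-dose primary screen at 18.75 µM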
# TWEAK-Fn14 inh: TWEAK-Fn14 signaling inhibition; TWEAK-stimulated Fn14 reporter cells, luciferase luminescence, 8 h; inhibition, % at 10 µM; 360,000 compounds, 2% hits; in the data active = inhibition above about 50%
# Peg3 prom inh-2: confirmation of Peg3 promoter inhibitors; shares compounds with Peg3 prom inh-1; HeLa PEG-Prom luciferase reporter, luminescence, overnight; inhibition, % at 20 µM; 1,300 compounds, 84% hits; AID 602417;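 active = at 20 µM dose, 40% or more inhibition averaged across four replicates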
# CF NFkB conf: confirmation of cystic fibrosis induced NF-kB inhibitors; shares compounds with CF NFkB inh; KKLEB CF airway cells, PAF-induced NF-kB-GFP fluorescence, overnight; inhibition, % at 5 µM; 1,300 compounds, 64% hits; AID 602472; in the data active = inhibition above about 40%;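 note: stimulus PAF is a Pseudomonas aeruginosa filtrate and not platelet activating factor; plate controls were DMSO wells with stimulus for no effect and unstimulated DMSO wells for full effect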
# Mdm2-MdmX confirm: confirmation of inhibitors of human Mdm2/MdmX interaction, set 2; 740 compounds, 99% hits; AID 504601; SaOS-2 split-luciferase Mdm2/MdmX complementation, luminescence; shares compounds with HIF-2a inh; inhibition, % at 8 µM;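 active = mean inhibition of the luminescence signal across two replicates at or above 26 percent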
# Target sequence (O15151 whole entry, looked up): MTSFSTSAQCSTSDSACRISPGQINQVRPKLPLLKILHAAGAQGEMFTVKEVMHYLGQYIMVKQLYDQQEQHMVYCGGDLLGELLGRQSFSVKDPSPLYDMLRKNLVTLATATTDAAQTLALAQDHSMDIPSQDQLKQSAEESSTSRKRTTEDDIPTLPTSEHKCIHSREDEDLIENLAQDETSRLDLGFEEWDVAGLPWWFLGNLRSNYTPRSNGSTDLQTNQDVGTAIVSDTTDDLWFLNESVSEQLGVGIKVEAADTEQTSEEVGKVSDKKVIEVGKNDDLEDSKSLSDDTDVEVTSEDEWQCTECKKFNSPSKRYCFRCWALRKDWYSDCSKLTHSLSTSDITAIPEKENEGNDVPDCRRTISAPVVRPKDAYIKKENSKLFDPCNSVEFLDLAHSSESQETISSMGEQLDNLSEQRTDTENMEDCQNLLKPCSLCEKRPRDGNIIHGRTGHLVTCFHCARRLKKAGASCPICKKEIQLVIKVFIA
# Target sequence (Q00987 whole entry, looked up): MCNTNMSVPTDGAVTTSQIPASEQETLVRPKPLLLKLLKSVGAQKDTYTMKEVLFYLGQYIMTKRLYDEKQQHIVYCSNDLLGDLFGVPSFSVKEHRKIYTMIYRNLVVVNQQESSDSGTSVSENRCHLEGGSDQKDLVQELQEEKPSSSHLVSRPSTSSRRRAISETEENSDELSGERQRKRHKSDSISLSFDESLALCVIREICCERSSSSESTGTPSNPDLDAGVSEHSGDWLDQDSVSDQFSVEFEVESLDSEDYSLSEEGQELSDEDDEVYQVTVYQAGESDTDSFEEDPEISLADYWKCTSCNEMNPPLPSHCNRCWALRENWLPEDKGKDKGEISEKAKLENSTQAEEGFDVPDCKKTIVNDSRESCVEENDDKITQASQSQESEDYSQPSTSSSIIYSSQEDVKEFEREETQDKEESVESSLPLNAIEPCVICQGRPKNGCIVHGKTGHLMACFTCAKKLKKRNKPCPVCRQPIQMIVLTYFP
# HIF-2a conf: HIF-2a inhibition, single concentration confirmation; shares compounds with HIF-2a inh; 1,800 compounds, 56% hits; AID 651580; 786-0 RCC cells, HIF-2a luciferase reporter luminescence, overnight; inhibition, % at 18.8 µM;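 active = mean inhibition across four replicates of at least 40 percent at the single tested concentration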
# HIF-1a counter: inhibits HIF-1a reporter, a counter-screen for HIF-2a inhibitors | shares compounds with HIF-2a inh | MiaPaCa-2 HIF-1a luciferase reporter, desferoxamine, overnight | inhibition, % at 18.8 µM | 1,800 compounds, 72% hits | AID 651589;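 active = mean inhibition of the reporter signal across four replicates at the single tested dose of 50% or more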
# Starred values were filed as active, the others as inactive; . = not tested or not shown.
SMILES,Peg3 prom inh-1,TROY signal inh,CF NFkB inh,KKLEB tox,HIF-2a inh,TWEAK-Fn14 inh,Peg3 prom inh-2,HIF-2a conf,HIF-1a counter,others
CCOc1ccc2nc(SCC(=O)c3ccc(C)s3)sc2c1,-87.5,-34.5,-4.4,-10.7,-157.5,-2.0,.,.,.,
O=C(c1ccc2c(c1)OCO2)C1CCCN(Cc2ccc3nsnc3c2)C1 (configuration not stated),13.4,-1.7,-34.2,-7.2,16.2,-12.5,.,.,.,
C=C1CC(COc2ccc3c(C)c(Cl)c(=O)oc3c2)(c2ccccc2)OC1=O (configuration not stated),98.1*,76.4*,90.7*,-71.1*,85.2*,83.5*,97.5*,70.9*,104.5*,
Cc1ccc(NC(=O)CN(C)Cc2ccc(Cl)cc2)cc1,-9.7,17.9,1.0,7.4,-13.8,3.7,.,.,.,
CC(=O)N/C(=C\c1ccccc1)C(=O)NCc1ccc2c(c1)OCO2,3.3,-7.2,7.6,1.4,9.7,7.0,.,.,.,
O=C(CN1C(=O)c2ccccc2C1=O)OCC(=O)N1CCCCC1,13.5,2.7,-4.7,0.1,8.6,10.7,.,.,.,
CCc1nc2ccccc2n1CC(=O)N1CCN(S(=O)(=O)c2cccc(C(F)(F)F)c2)CC1,1.7,-6.7,0.9,-8.9,26.2,-3.1,.,.,.,
COc1ccc(Nc2nccc(-c3cccc(N)c3)n2)cc1,72.6*,28.3,70.7*,20.0,-195.2,75.9*,-117.0,.,.,CF NFkB conf=93.9*
S=C(NN=C(c1ccccc1)c1ccccn1)N(Cc1ccccn1)Cc1ccccn1,106.5*,-3.7,38.9,-21.8,48.6*,34.0,100.7*,67.7*,100.0*,
CC1=CC(=C2C(=O)c3ccccc3C2=O)C=C(C)O1,-172.0,-50.7,-46.8,13.8,-224.7,-26.9,.,.,.,
CCc1nnc(NC(=O)CN2CCC(O)(c3ccccc3OC)CC2)s1,1.5,2.4,-3.8,1.4,-6.5,9.5,.,.,.,
CCOC(=O)c1c(C)oc2c(F)c(F)c(F)c(F)c2c1=O,104.7*,2.8,37.1,-9.9,64.3*,-5.8,99.4*,65.8*,100.5*,
O=C(O)c1cccc(N/N=C/c2cccs2)c1,82.8*,-62.7,-27.3,5.5,82.0*,48.5,68.1*,85.8*,-4.9,
COc1ccc(C(=O)Nc2ccc(C)cn2)c(OC)c1,74.3*,75.9*,-16.6,-62.9*,62.5*,102.4*,52.4*,76.1*,84.8*,
O=C(Nc1cccc(-c2ccc(N3CCCCC3)nn2)c1)C(F)(F)F,76.8*,71.5*,-2.3,-42.7,73.5*,97.1*,75.1*,88.3*,73.1*,
O=C(O)c1cccc(-c2nnn(Cc3ccccc3)n2)c1,-113.3,-53.5,-1.7,3.7,-27.1,-13.1,.,.,.,
CN1OC[C@@H]2CN[C@H](c3ccc(-c4cc5ccccc5o4)cc3)C[C@@H]21,89.4*,90.3*,-3.5,-45.5,90.3*,106.4*,90.2*,95.7*,97.6*,
N#Cc1nc(-c2ccc(Cl)cc2)oc1NCc1cccc2c1OCO2,-102.1,-32.5,-3.7,3.5,-156.8,-45.7,.,.,.,
CN1C(=O)C(=O)/C(=C(/O)c2ccccc2)C1c1ccc(Br)cc1 (configuration not stated),-1.8,5.5,-1.2,1.6,21.6,8.1,.,.,.,
O=C(Cn1cc([N+](=O)[O-])ccc1=O)N1CCc2ccccc2C1,8.5,8.7,19.9,-9.0,-0.5,20.4,.,.,.,
COc1cccc(/C=N/NC(=O)c2ccc3nc[nH]c3c2)c1O,-0.3,-14.6,-4.8,2.8,1.9,-14.7,.,.,.,
CCOc1cc(CNn2cnnc2)ccc1OCC(=O)NC1CCCCC1,1.8,4.8,15.4,-4.7,-6.4,-5.3,.,.,.,
CNC[C@H](CC1CCCCC1)NC[C@H](Cc1ccccc1)NCCC12CC3CC(CC(C3)C1)C2,98.7*,41.7,64.8*,-84.9*,95.9*,-42.7,100.0*,16.1,104.2*,Mdm2-MdmX confirm=102.7*
Cc1cc(N2CCN(C)CC2)ccc1NC(=O)c1c2c(nc3ccccc13)CCN(Cc1ccccc1)C2,108.8*,-85.0,10.3,-75.8*,27.2,11.9,86.7*,.,.,Mdm2-MdmX confirm=102.5*
COc1ccc(-c2nsc3c(N4CCCCC4C)ncnc23)cc1 (configuration not stated),97.1*,90.5*,-4.2,-46.3,83.7*,97.6*,84.9*,92.2*,102.5*,
SMILES,Peg3 prom inh-1,TROY signal inh,CF NFkB inh,KKLEB tox,HIF-2a inh,TWEAK-Fn14 inh,Peg3 prom inh-2,HIF-2a conf,HIF-1a counter,others
CN(C)CCNc1ncnc2c1sc1nc(N3CCOCC3)c3c(c12)CC(C)(C)SC3,80.7*,0.0,18.1,-28.1,54.0*,-11.5,93.5*,14.2,80.1*,
Nc1cc2c3c(cccc3c1)C(=O)N(CCN1CCCC1)C2=O,106.8*,-12.5,-113.3,-1.9,54.2*,-17.7,95.4*,18.5,102.3*,
O=C(O)c1ccc(N/N=C/c2ccc(OC(=O)c3ccccc3Cl)cc2)cc1,64.4*,54.7*,13.0,1.4,81.2*,95.8*,57.9*,84.2*,79.7*,
O=[N+]([O-])c1ccc(-c2ccc(/C=N/Nc3nc(NCc4ccccc4)nc(N4CCOCC4)n3)o2)cc1,99.2*,-25.6,50.6*,-90.3*,59.0*,-6.0,80.0*,15.9,41.3,Mdm2-MdmX confirm=102.5*
COc1ccc(N(C(=O)CCl)C(C(=O)NC2CCCCC2)c2cccnc2)cc1 (configuration not stated),99.7*,-13.4,37.7,-41.6,30.9,46.7,98.9*,.,.,Mdm2-MdmX confirm=103.5*
COc1ccc(/C=C/c2nc3ccccc3n2C)cc1,68.3*,47.6,-7.4,-53.2*,49.2*,76.0*,78.3*,88.8*,90.9*,
COC(=O)c1ccccc1NC(=O)c1noc2c1CCCC2,-46.0,-36.0,-4.7,2.6,-178.7,-38.7,.,.,.,
CC(C)CN(C(=O)CN1CCC(C)CC1)c1c(N)n(CC(C)C)c(=O)[nH]c1=O,10.8,3.1,6.2,-6.4,16.2,22.7,.,.,.,
